These results are taken from PubChem BioAssay AID435022 (Sanford-Burnham Center for Chemical Genomics, 2010).

Where “and” joins values, the source holds several entries; their conditions need not be identical. Identical values can stand only once. Among all 330,000 compounds or so, about 1,100 (0.33%) were called active. No stated cut-off is given here; in the data, active means inhibition above about 35%; inactive means the rest. For the sample, actives were picked, then their nearest neighbours and some compounds at random. Where a structure was tested more than once in an assay, its records may differ in their call.

By inhibition is commonly meant the change of the read-out against control, counted positive when it falls.

The assay in a line: lowers stimulated NF-kB luciferase signal in 697 B cells – cell-based, luminescence, uHTS, B-cell NF-kB inhibitor project, primary screen (AID 435022). The settings on record: 697 B-cell NF-kB luciferase reporter, PMA/ionomycin, 16 h; at 4 µM; stronger effect = higher value. On the technique in general: Reporter assays use an easily measured gene product as a stand-in for the process of interest.
On to `COCCNC(=O)C1CCN(C(=O)C2CC(=O)N(c3ccc(C)cc3)C2)CC1` (stereo not given), for which the inhibition was -0.961% (inactive).

For the compound `Cc1nc2ccccc2c(=O)n1-c1ccc(NS(=O)(=O)c2ccc(F)cc2F)cc1`, the inhibition was 1.55% (inactive).

`Cc1cccc(Nc2nc(NCCO)nc(N3CCCC3)n2)c1`: the inhibition was 4.82% (inactive).

For `CC(NC(=S)Nc1ccc(OC(F)F)cc1)c1ccc(F)cc1` (stereo not given), the inhibition was 2.48% (inactive).

Consider `COc1ccc(NC(=O)CSc2nc(SC)ns2)c(OC)c1`, for which the inhibition was -40% (inactive).

Regarding `Cc1cc(=O)oc2c(C(=O)c3ccccc3)c(OCC(N)=O)ccc12`, the inhibition was -14.5% (inactive).

On to `O=C(O)c1ccc(COc2c(F)c(F)cc(F)c2F)o1`, for which the inhibition is 4.23% (inactive).

`C=CC1=C(C(=O)O)N2C(=O)[C@@H](NC(=O)/C(=N/OCC(=O)O)c3csc(N)n3)[C@H]2SC1`: the inhibition was 21.7% (inactive).

As to `O=c1oc(-c2ccccc2NS(=O)(=O)c2ccc(Cl)cc2)nc2ccccc12`, the inhibition is 6.5% (inactive).

For `CCN1/C(=C\c2ccc3ccccc3[n+]2CC)Sc2cc(C)ccc21`, the inhibition was 65% (active).

With `CN(C)C(=O)CCc1ccc2c3c([nH]c2c1)[C@]1(CCC2CCCC2)[C@@H](C(=O)N2CCOCC2)C[C@H](CC(=O)NCc2ccco2)C(=O)N1CC3`, the inhibition is 13.5% (inactive).

Turning to `O=C(CSc1nc(-c2ccccc2)cs1)Nc1cccc([N+](=O)[O-])c1`, the inhibition was 1.61% (inactive).

Consider `CC(Sc1nc2c([nH]c3ccccc32)c(=O)n1C)c1ccccc1` (stereo not given), for which the inhibition was -2.36% (inactive).

As to `COc1ccc(C(=O)n2nc(-c3ccc(C)cc3)nc2N)cc1OC`, the inhibition was 7.38% (inactive).

Regarding `Cc1c(Cl)cnc(NC(=O)COC(=O)C2CCCC2)c1Cl`, the inhibition is 2.7% (inactive).

Turning to `CCOC(=O)C1C(=O)NCC1c1ccccc1` (stereo not given), the inhibition was 12.8% (inactive).

On to `CNC(=O)c1csc(Cc2c(Cl)sc3ccc(Cl)cc23)n1`, for which the inhibition is -20.2% (inactive).

`N=c1n(CCc2ccccc2)c2ccccc2n1Cc1ccccc1F`: the inhibition was -56.4% (inactive).

As to `Cc1cc(C(F)(F)F)nc(SCC(=O)Nc2nccs2)n1`, the inhibition is -18.2% (inactive).

For the compound `COc1ccc(OCC(=O)N2CCN(C(=O)c3cccs3)CC2)cc1`, the inhibition is 26.7% (inactive).

As to `CCOc1ccc(C(=O)CCC(=O)NC2=NCCS2)cc1`, the inhibition is 21.2% (inactive).

In the case of `Cc1ccc(C(=O)C[n+]2cc(-c3ccccc3)n3c2CCCCC3)cc1`, the inhibition is 38.8% (active) and 16% (inactive).

With `CCOC(=O)C1CCN(C(=O)CSc2cc(=O)n(C)c3ccccc23)CC1`, the inhibition was 25% (inactive).

In the case of `Cc1ccc(C)n1-c1ccncc1`, the inhibition is 8.79% (inactive).

For the compound `CCn1c(O)c(N=NC2=NC(=O)CS2)c2cc(C)ccc21`, the inhibition is 44.4% (active).

For the compound `CCCCn1c(N)c(N(CCC(C)C)C(=O)COC(=O)c2ccc(CC)cc2)c(=O)[nH]c1=O`, the inhibition is -5.34% (inactive).

For `Cn1c(CCCOc2ccc(Cl)cc2Cl)n[nH]c1=S`, the inhibition is -42.5% (inactive).

`OCCN1CCN(C(=S)c2ccc(-c3ccccc3)cc2)CC1`: the inhibition is 55.1% (active).

For `Cn1c(=O)n(C)c2cc(C(=O)Nc3ccc4c(c3)OCO4)ccc21`, the inhibition is 37.8% (active).

As to `COc1cc(N=Cc2c(O)[nH]c3ccccc23)cc(OC)c1OC`, the inhibition was 45.5% (active).

Consider `CCOC(=O)Cc1cc(=O)[nH]c(=O)[nH]1`, for which the inhibition is -9.76% (inactive).

As to `CC1CN(C(=S)Nc2ccc(Br)cc2Cl)CC(C)O1` (stereo not given), the inhibition was -8.08% (inactive).

As to `Cc1cc2ccccc2n1CCC(=O)O`, the inhibition was 13.8% (inactive).

For the compound `c1ccc(Cc2cc[n+](Cc3ccccc3)cc2)cc1`, the inhibition was -7.68% (inactive).

`O=C(CSc1nc(Nc2ccccc2)nc(N2CCOCC2)n1)Nc1cc(Cl)ccc1O`: the inhibition was -4.18% (inactive).

As for `CC(C)(C)c1cnnn1-c1ccc([N+](=O)[O-])cc1`, the inhibition is 12.8% (inactive).

Take `COc1ccc(CNC(=O)C[C@H]2C[C@H](C(=O)N3CCOCC3)[C@@]3(C)c4[nH]c5cc(CCC(=O)N(C)C)ccc5c4CCN3C2=O)cc1OC`: the inhibition was 11.5% (inactive).

Take `CNc1ccc([N+](=O)[O-])cc1C(=O)O`: the inhibition is -7.67% (inactive).

On to `O=C(CNC(=O)Cc1ccccc1)NCC(=O)OCC(=O)c1ccccc1Cl`, for which the inhibition is 12.5% (inactive).

Take `Clc1ccc(C[n+]2cc(-c3ccccc3)n3c2CCC3)cc1`: the inhibition is -17.7% (inactive).

Regarding `O=C(C1CCCN(S(=O)(=O)c2ccc([N+](=O)[O-])cc2)C1)N1CCCCC1` (stereo not given), the inhibition is -4.88% (inactive).

For the compound `CCOc1ccc(NC(=O)CN(C)C(=O)c2cccc(S(=O)(=O)N3CCCC3)c2)cc1OCC`, the inhibition was 10.1% (inactive).

As to `COc1ccc(CNC(=O)Cc2ccc(-c3ccccc3)cc2)cc1OC`, the inhibition is 8.2% (inactive).

With `CCc1ccnc(NC(=O)Nc2ccc(OCc3ccccc3)cc2)c1`, the inhibition was 6.55% (inactive).

In the case of `COC(=O)C1=C(C(=O)c2ccc(C)cc2)C(c2ccccc2)n2nnnc2N1` (stereo not given), the inhibition was 36.7% (active).

For the compound `Cc1cnc(C(=O)Oc2cccc(Cl)c2Cl)cn1`, the inhibition is 9.86% (inactive).

On to `O=C(O)CCn1c(Cc2ccccc2)nc2ccccc21`, for which the inhibition was 5.45% (inactive).

As to `COc1cc(NC(=O)C2CC(c3ccccc3O)=NO2)c(OC)cc1Cl` (stereo not given), the inhibition is 10.9% (inactive).

Take `COc1cc2c(cc1OC)CN(C(=O)c1ccc(S(=O)(=O)N3CCCCCC3)cc1)CC2`: the inhibition was 22.3% (inactive).

For `COc1cc(C(=O)NCc2nnc(SCC(=O)c3ccc(Cl)cc3)o2)cc(OC)c1OC`, the inhibition is 7.7% (inactive).

`C/C=C(/C)C(=O)OC1Cc2c(ccc3ccc(=O)oc23)OC1(C)C` (stereo not given): the inhibition is 47.2% (active).

For the compound `CCNC(=O)CCc1nc(-c2ccc(C(C)(C)C)cc2)no1`, the inhibition is 87.2% (active).

As for `COc1ccc(C(=O)CSc2n[nH]c(N)n2)cc1`, the inhibition was 4.97% (inactive).

As for `O=C(NOCc1ccccc1)c1cccc([N+](=O)[O-])c1`, the inhibition was -12.3% (inactive).

As for `Cc1oc2c(C)c3oc(=O)c(CC(=O)N[C@@H](CC(C)C)C(=O)N[C@@H](Cc4ccccc4)C(=O)O)c(C)c3cc2c1C`, the inhibition was 22.3% (inactive).

With `COC(=O)c1cc(OC)c(OC)cc1NC(=O)C1CCCO1` (stereo not given), the inhibition is 6.92% (inactive).

Consider `CC(=O)c1c(C)[nH]c(C(=O)COC(=O)c2cccc(S(=O)(=O)N(C)c3ccccc3)c2)c1C`, for which the inhibition is -50% (inactive).

In the case of `CC12CN3CCN(CC(C3)/C1=N\NC(=O)c1ccccc1N)C2`, the inhibition is -5.67% (inactive).

For `Cn1nccc1C(=O)NC1CCCc2c1cnn2-c1ccccc1F` (stereo not given), the inhibition was 62.7% (active).

As to `COc1cc2c(cc1OC)CN(C(=O)c1cc(=O)c3ccccc3o1)CC2`, the inhibition is -14.7% (inactive).

Consider `CCCC(C)NC(=O)C1CCN(C(=O)C2CC(=O)N(c3ccc(C)cc3)C2)CC1` (stereo not given), for which the inhibition was 10.2% (inactive).

With `Cc1ccc(-c2c[n+](CC(=O)Nc3ccccc3)c3n2CCC3)cc1`, the inhibition was -7% (inactive).

For `CCCNC(=O)c1ccc(N2CCC3(CC2)CC(c2cccc(Br)c2)=NO3)c(NC(=O)c2ccco2)c1`, the inhibition was 35.6% (active).

As for `C[C@@H]1O[C@@H](OC[C@H]2O[C@@H](Oc3c(-c4ccc(O)cc4)oc4cc(O)cc(O)c4c3=O)[C@H](O)[C@@H](O)[C@@H]2O)[C@H](O)[C@H](O)[C@H]1O`, the inhibition is 3.19% (inactive).

For the compound `CC(=O)c1nc2ccccc2n1Cc1ccccc1`, the inhibition is 3.31% (inactive).

Consider `CC(=O)Nc1ccc(S(=O)(=O)NC2(C(F)(F)F)C(=O)Nc3c2c(=O)[nH]c(=O)n3Cc2ccccc2)cc1` (stereo not given), for which the inhibition is 3.75% (inactive).

With `CC1CCN(C(NC(=O)c2ccco2)C(=O)c2ccccc2)CC1` (stereo not given), the inhibition was -1.98% (inactive).

Turning to `O=C(NC(Nc1nc2ccc([N+](=O)[O-])cc2s1)(C(F)(F)F)C(F)(F)F)c1ccccc1`, the inhibition was 99.5% (active).

Turning to `COC(=O)c1ccc(C2C3=C(Nc4nnnn42)c2ccccc2OC3)cc1` (stereo not given), the inhibition is 3.54% (inactive).

Turning to `COc1ccc(CCNC(=S)N2CCN(S(=O)(=O)c3ccc(F)cc3)CC2)cc1`, the inhibition is -1.95% (inactive).

In the case of `CCCn1c(=NC(C)=O)c(C(=O)OCC)cc2c(=O)n3ccccc3nc21`, the inhibition is 4.14% (inactive).

For the compound `CCOc1ccccc1C1CC(c2ccc(Cl)cc2)Nc2nc(N)nn21` (stereo not given), the inhibition was -1.91% (inactive).

For `COc1ccc(CNC(=O)[C@@H]2CC=C[C@@H]3CCN(C4CC4)C(=O)[C@@H]32)cc1`, the inhibition was 37.2% (active).

In the case of `CCOC(=O)c1cc2c(=O)n3ccccc3nc2n(CC(C)C)c1=NC(=O)c1c(-c2c(F)cccc2Cl)noc1C`, the inhibition is 36.5% (active).

With `Cc1onc(-c2c(F)cccc2Cl)c1C(=O)OCC(=O)N1C(C)CCCC1C` (stereo not given), the inhibition was -2.55% (inactive).

Consider `O=C(Nc1ccc2c(c1)OCO2)c1ccc(N2C(=O)c3ccccc3C2=O)cc1`, for which the inhibition was -7.07% (inactive).

For `O=C(CN1C(=O)c2ccccc2S1(=O)=O)N1CCc2ccccc21`, the inhibition is 62.7% (active).

Turning to `CCOC(=O)CSc1nnc(CNC(=O)c2cccs2)n1-c1ccccc1`, the inhibition was 9.72% (inactive).

As for `CCOC(=O)C1CCN(C(=O)C2(NC(=O)Nc3cccc(F)c3)CCCCC2)CC1`, the inhibition was 14% (inactive).

As for `Cc1ccnc2nc(C(=O)OCC(=O)N(CC(C)C)CC(C)C)nn12`, the inhibition is 6.38% (inactive).

As for `CCN(CCCNC(=O)c1ccc2c(c1)NC(=O)CN2C)c1cccc(C)c1`, the inhibition was -19.3% (inactive).

In the case of `O=C(O)COc1ccc(-c2nccc(-c3cccs3)n2)cc1`, the inhibition was 73.8% (active).

On to `COC(=O)/C(C#N)=C/c1occc1C`, for which the inhibition is 5.66% (inactive).

As to `Cn1nccc1C(=O)NC1CCCc2c1cnn2-c1ccc(F)cc1F` (stereo not given), the inhibition is 36.2% (active).

Take `Cn1nc(C(F)(F)F)cc1-c1ccc(/C=C(\C#N)C(=O)c2cccc(C(F)(F)F)c2)s1`: the inhibition was -34.9% (inactive).

`CC(=O)N(OCc1ccc(OC(C)C)c(Cl)c1)C(C)=O`: the inhibition is -2.83% (inactive).

As to `CCOc1ccc(C(C)NC(=O)CN2C(=O)NC3(CCCCC3)C2=O)cc1OCC` (stereo not given), the inhibition was -6.42% (inactive).

For the compound `O=C(Cc1ccccc1)N1CCN(S(=O)(=O)c2ccc([N+](=O)[O-])cc2)CC1`, the inhibition was 4.38% (inactive).

As for `CCOC(=O)N1CCN(S(=O)(=O)c2ccc(-n3cnnn3)cc2)CC1`, the inhibition is -11.9% (inactive).

Take `CC(C)(C)C(=O)NCCCNc1ccc([N+](=O)[O-])cc1`: the inhibition is 14.1% (inactive).
